Assay [1] concerns TRPC4 beta (transient receptor potential cation channel C4), mouse. Nature of the assay: activators of mouse TRPC4 channel, confirmation, cell-based, Fluo4 calcium, HEK293 TRPC4beta/mu-opioid, duplicates, 10 µM (AID 2426;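 active means fluorescence ratio normalized to control raised more than 50% in primary screen plus both repeat runs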). The conditions noted are these: Fluo4 calcium fluorescence, at 10 µM; stronger effect = higher value.
Assay [2] deals with transient receptor potential cation channel C4 beta (TRPC4), mouse. Nature of the assay: activators of mouse TRPC4 channel, confirmation, cell-based, second round, Fluo4, HEK293 TRPC4beta/mu-opioid, 1 µM (AID 2461;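 active means primary screen active and over 50% activation in each of two duplicate runs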). The conditions noted are these: Fluo4 calcium fluorescence, at 1 µM; stronger effect = higher value.
The subject of assay [3] is TRPC4 (transient receptor potential cation channel C4 beta), mouse. Nature of the assay: positive allosteric modulators of mouse TRPC4, confirmation, cell-based, second round, Fluo-4, HEK293 TRPC4beta/mu-opioid, 1 µM (AID 2554;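 active means primary screen hit whose fluorescence ratio, in both repeats, exceeds the weak agonist control mean by 3 SD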). The conditions noted are these: DAMGO EC20, Fluo-4 calcium flux, at 1 µM; stronger effect = higher value. Background: A change in cytosolic calcium serves as a functional read-out for many receptors and channels.

Assay [4] deals with TRPC4 beta (transient receptor potential cation channel C4), mouse. Nature of the assay: positive allosteric modulators of mouse TRPC4, confirmation, cell-based, Fluo-4, HEK293 TRPC4beta/mu-opioid (AID 2555;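 active means primary screen hit whose calcium fluorescence ratio, in both repeats, exceeds the weak agonist control mean by 3 SD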). The conditions noted are these: DAMGO EC20, Fluo-4 calcium flux, at 10 µM; stronger effect = higher value.
Assay [5] has as its target Short transient receptor potential channel 4 (Mus musculus) (UniProt Q9QUQ5). Nature of the assay: inhibitors of mouse TRPC4 channel, confirmation, cell-based, Fluo4, HEK293 TRPC4beta/mu-opioid (AID 2636;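 active means calcium signal cut by more than 3 SD below the full-agonist control yet still positive, in both repeats and the earlier primary screen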). The conditions noted are these: DAMGO, Fluo4 calcium flux, at 10 µM; stronger effect = higher value.
For assay [6] the target is unchanged. Nature of the assay: inhibitors of mouse TRPC4 channel, confirmation, cell-based, second round, Fluo4, HEK293 TRPC4beta/mu-opioid, 1 µM (AID 2637;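 active means calcium signal ratio cut to more than 3 SD under the fully stimulated control mean yet still positive, in both repeats and the primary screen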;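 on inhibition: percent of integrated ratio relative to wells lacking test compound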). The conditions noted are these: Fluo4 calcium flux, DAMGO, at 1 µM; stronger effect = higher value.
The target is the same in assay [7]. Nature of the assay: mouse TRPC4 channel activators, dose response, cell-based, HEK293 TRPC4/mu-opioid, Fluo-4 calcium (AID 434937;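 active means primary screen activator hit with a dose response curve and TRPC4 channel activation at any tested dose; inactive means no activation, no dose response, or not a primary hit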).
For assay [8] the target is unchanged. Nature of the assay: TRPC4 positive allosteric modulators, dose response, cell-based, HEK293 TRPC4/mu-opioid, Fluo-4 calcium, EC20 DAMGO (AID 434941;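 active means earlier screen potentiator hit that boosts the TRPC4 ion channel at some dose, with a dose response; inactive means no potentiation, no dose response, or not a prior hit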;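 further: calcium entry triggered by an EC20 dose of DAMGO at the co-expressed mu-opioid receptor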).
Assay [9] addresses Short transient receptor potential channel 6 (Mus musculus) (UniProt Q61143). Nature of the assay: inhibition of mouse TRPC6 channel, confirmation, selectivity assay for TRPC4 inhibitor project, cell-based, HEK293, membrane potential dye, duplicate (AID 434948;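 active means active in primary screen and both duplicates, each dropping signal beyond three positive-control SD with fluorescence still positive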). The conditions noted are these: HEK293 TRPC6, membrane potential dye fluorescence, at 10 µM, stimulated with maximal-effect acetylcholine; stronger effect = higher value.

The target is the same in assay [10]. Nature of the assay: activation of mouse TRPC6 channel, confirmation, selectivity assay for TRPC4 activator project, cell-based, HEK293, membrane potential dye, duplicate (AID 434950;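 active means membrane potential signal rise above negative control mean plus 3 SD in both duplicates, also active in the earlier TRPC4 screen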). The conditions noted are these: HEK293 TRPC6, membrane potential fluorescence, at 10 µM; stronger effect = higher value.
Assay [11] shares this target. Nature of the assay: TRPC6 potentiation by TRPC4 potentiator hits, confirmation, selectivity assay for TRPC4 potentiator project, HEK293 cells, membrane potential dye, duplicate (AID 434952). The conditions noted are these: HEK293 TRPC6, membrane potential dye fluorescence, at 10 µM, maximal acetylcholine added after compound; stronger effect = higher value.
Assay [12] has as its target Short transient receptor potential channel 4 (Mus musculus) (UniProt Q9QUQ5). Nature of the assay: calcium flux activators in TRPC4/5HT1a cells, counter-screen for TRPC4 activator project, cell-based, second counter screen, HEK293 TRPC4/5HT1a, Fluo-4 (AID 434977;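 active means calcium signal rise above buffer-control mean plus 5 SD in both duplicates, and also a hit in the primary screen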). The conditions noted are these: Fluo-4 calcium flux, at 10 µM; stronger effect = higher value.
Assay [13] can be described thus: calcium flux inhibitors in TRPC4/5HT1a cells, confirmation, counter-screen for TRPC4 inhibitor project, cell-based, second counter screen, HEK293 TRPC4/5HT1a, Fluo-4 (AID 434978;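 active means primary screen active whose calcium signal fell more than 3 SD beyond the full-serotonin control mean in both duplicate plates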;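 on outcome: serotonin given first at submaximal then at maximal dose after compound preincubation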). The conditions noted are these: Fluo-4 calcium flux, at 10 µM, serotonin added to trigger calcium flux; stronger effect = higher value.
Assay [14] concerns TRPC4 (mouse), co-expressed with 5HT1a in HEK293. Nature of the assay: calcium flux potentiators in TRPC4/5HT1a cells, confirmation, counter-screen for TRPC4 potentiator project, cell-based, second counter screen, HEK293 TRPC4/5HT1a, Fluo-4 (AID 434979;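 active means signal rise over 3 SD above mean of control wells given weak agonist, in both repeats and first screen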). The conditions noted are these: Fluo-4 calcium flux, at 10 µM, serotonin added at its EC20 dose; stronger effect = higher value.
Assay [15] in a line: calcium flux activation in mu-opioid HEK293 cells, confirmation, counter-screen for TRPC4 activator project, cell-based, HEK293 mu-opioid receptor line (AID 449723;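 active means hit in primary screen, with calcium signal over 5 SD above buffer well mean in both duplicates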;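 further: counter screen cells carry the mu-opioid receptor alone and lack TRPC4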). The conditions noted are these: Fluo-4 calcium fluorescence, at 10 µM; stronger effect = higher value.
A short description of assay [16]: calcium flux enhancement in mu-opioid HEK293 cells, confirmation, counter-screen for TRPC4 allosteric potentiator project, cell-based, HEK293 mu-opioid receptor line (AID 449724;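 active means calcium signal rise more than 3 SD above the low-dose agonist control mean, in both duplicate plates and the primary screen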;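 further: HEK293 cells carrying mu-opioid receptor only with no TRPC4 channel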). The conditions noted are these: Fluo-4 calcium flux, at 10 µM, compound added before EC20 DAMGO stimulus; stronger effect = higher value.

SMILES strings stand for the structures. For some of these results: Measured potencies and affinities stand elsewhere. Activity calls are given as the source filed them.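 How the source made its calls, unless noted: active means compound raising the membrane signal above positive-control mean plus 3 SD in both repeats, and a primary screen hit; inactive means the rest.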

Chain of Short transient receptor potential channel 4 (Mus musculus) (Q9QUQ5 whole entry, looked up): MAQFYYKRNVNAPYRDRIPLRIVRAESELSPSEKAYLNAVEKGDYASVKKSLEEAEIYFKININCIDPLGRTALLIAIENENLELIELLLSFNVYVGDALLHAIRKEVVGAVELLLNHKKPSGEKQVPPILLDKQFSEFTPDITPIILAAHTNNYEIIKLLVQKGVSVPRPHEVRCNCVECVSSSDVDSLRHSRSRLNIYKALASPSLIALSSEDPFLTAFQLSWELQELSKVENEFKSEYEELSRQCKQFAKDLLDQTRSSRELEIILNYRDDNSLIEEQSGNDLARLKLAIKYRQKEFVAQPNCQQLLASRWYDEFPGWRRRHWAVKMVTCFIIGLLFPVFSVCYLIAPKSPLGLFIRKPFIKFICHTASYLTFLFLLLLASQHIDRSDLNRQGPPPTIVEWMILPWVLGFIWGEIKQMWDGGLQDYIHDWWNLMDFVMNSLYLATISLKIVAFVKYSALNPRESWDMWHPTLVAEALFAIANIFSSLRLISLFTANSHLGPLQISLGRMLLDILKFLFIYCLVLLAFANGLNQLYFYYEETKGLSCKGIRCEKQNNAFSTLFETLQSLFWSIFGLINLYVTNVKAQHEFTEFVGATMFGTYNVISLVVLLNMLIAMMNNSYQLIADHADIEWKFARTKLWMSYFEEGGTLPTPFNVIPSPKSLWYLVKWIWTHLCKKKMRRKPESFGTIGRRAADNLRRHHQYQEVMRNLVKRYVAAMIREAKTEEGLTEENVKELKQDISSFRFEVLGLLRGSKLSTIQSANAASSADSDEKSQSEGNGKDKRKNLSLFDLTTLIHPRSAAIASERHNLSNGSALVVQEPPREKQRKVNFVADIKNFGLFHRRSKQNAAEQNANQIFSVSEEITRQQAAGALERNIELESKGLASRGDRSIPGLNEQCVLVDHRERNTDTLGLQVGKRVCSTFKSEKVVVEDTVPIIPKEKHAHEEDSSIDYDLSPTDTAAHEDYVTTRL
Chain of Short transient receptor potential channel 6 (Mus musculus) (Q61143 whole entry, looked up): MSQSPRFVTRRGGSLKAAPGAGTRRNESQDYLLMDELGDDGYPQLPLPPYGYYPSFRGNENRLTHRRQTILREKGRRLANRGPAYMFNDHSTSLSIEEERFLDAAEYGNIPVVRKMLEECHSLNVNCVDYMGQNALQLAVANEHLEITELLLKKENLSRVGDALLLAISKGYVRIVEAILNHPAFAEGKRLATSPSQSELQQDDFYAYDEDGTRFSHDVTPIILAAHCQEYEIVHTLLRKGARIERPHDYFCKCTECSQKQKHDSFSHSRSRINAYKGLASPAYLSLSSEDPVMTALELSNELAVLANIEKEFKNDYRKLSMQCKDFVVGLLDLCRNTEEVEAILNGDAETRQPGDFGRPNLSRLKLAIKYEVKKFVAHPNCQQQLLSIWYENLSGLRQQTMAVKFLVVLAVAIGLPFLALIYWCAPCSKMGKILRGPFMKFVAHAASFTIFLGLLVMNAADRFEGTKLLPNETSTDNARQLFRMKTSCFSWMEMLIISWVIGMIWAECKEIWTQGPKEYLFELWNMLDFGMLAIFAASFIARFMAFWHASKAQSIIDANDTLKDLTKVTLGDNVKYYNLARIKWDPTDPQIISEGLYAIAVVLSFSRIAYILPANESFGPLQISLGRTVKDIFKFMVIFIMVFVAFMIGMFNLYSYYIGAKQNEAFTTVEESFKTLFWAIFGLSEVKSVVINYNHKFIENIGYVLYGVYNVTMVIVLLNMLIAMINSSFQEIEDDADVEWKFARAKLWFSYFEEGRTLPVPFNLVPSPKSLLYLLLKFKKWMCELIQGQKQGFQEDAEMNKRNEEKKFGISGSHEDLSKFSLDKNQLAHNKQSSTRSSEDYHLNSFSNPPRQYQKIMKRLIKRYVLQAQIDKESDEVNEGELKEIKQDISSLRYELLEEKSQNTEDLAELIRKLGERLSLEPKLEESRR

What is called inhibition is the change of the read-out against control, counted positive when it falls. For the molecule `O=C(O)c1ccc(NC(=S)NC(=O)c2ccc(-c3ccccc3)cc2)cc1`, the outcome in assay [1], in [2], in [3], in assay [4], in assay [6] and in [7] was inactive. For the same molecule, the result in [8], in [9], in [10], in [11], in assay [12] and in [14] was inactive. Moreover, the result in [15] and in assay [16] was inactive. The inhibition in [5] was 64% (active); in [13], 43.1% (active).

With `CN(C)c1ccc([N+](=O)[O-])cc1C(=O)NCC(c1ccco1)N(C)C` (stereo unspecified), the result in assay [1], in [2], in assay [3], in [4], in assay [6] and in assay [7] was inactive. The result in assay [8], in assay [9], in assay [10], in [11], in assay [12] and in [13] was inactive. Also, the outcome in [14], in assay [15] and in [16] was inactive. Further, the inhibition in [5] is 58% (active).

For the molecule `O=c1c2ccccc2nc(SCc2ccc([N+](=O)[O-])cc2)n1CCCO`, the outcome in assay [1], in assay [2], in [3], in assay [4], in [7] and in [8] was inactive. Moreover, the result in assay [9], in assay [10], in [11], in assay [12], in assay [14] and in assay [15] was inactive. Moreover, the result in [16] was inactive. The inhibition in assay [5] was 90% (active); in assay [6] it was 68% (active); in assay [13], 19.5% (active).

`O=c1oc2ccccc2c(Nc2ccccc2)c1CN1CCCCC1`: the result in assay [1], in assay [2], in assay [3], in assay [4], in [7] and in assay [8] was inactive. The result in [9], in assay [10], in assay [11], in [12], in assay [13] and in [14] was inactive. In addition, the result in [15] and in [16] was inactive. Besides, the inhibition in [5] is 84% (active); in [6], 46% (active).

As for `CC1CCCN1CC#CC(O)(c1ccccc1)c1ccccc1` (stereo unspecified), the result in [1], in assay [2], in assay [3], in assay [4], in [7] and in assay [8] was inactive. Moreover, the molecule was called inactive in [10], in [11], in assay [12], in assay [14], in assay [15] and in assay [16]. Also, the inhibition in [5] was 79% (active); in [6], 62% (active); in assay [9], 13.5% (active); in assay [13], 33.5% (active).

As to `Cn1c(-c2ccc(F)cc2)cnc1NCc1ccc(F)cc1F`, the result in assay [1], in assay [2], in assay [3], in assay [4], in assay [7] and in assay [8] was inactive. Further, the molecule was called inactive in assay [9], in assay [10], in assay [11], in assay [12], in assay [14] and in [15]. Besides, in assay [16], the result was inactive. In addition, the results for the inhibition in assay [5], in assay [6] and in assay [13] were 88% (active), 46% (active) and 29.9% (active), respectively.

`CC(=O)Nc1ccc(S(=O)(=O)NC2=C(N3CCN(Cc4ccccc4)CC3)C(=O)c3ccccc3C2=O)cc1`: the result in assay [1], in [2], in assay [3], in [4], in [7] and in assay [8] was inactive. In addition, the molecule was classed as inactive in [10], in assay [11], in [12], in [13], in assay [14] and in assay [15]. In addition, the result in [16] was inactive. Besides, the inhibition in assay [5] is 72% (active); in assay [6], 40% (active); in assay [9] it was 30% (active).

For the molecule `O=c1c2ccccc2[nH]c(=S)n1CCN1CCN(Cc2ccccc2)CC1`, the outcome in assay [1], in assay [2], in [3], in [4], in assay [7] and in assay [8] was inactive. Further, the call in [9], in [10], in assay [11], in assay [12], in assay [13] and in assay [14] was inactive. In addition, the outcome in [15] and in [16] was inactive. In addition, the values for the inhibition in [5] and in [6] were 75% (active) and 44% (active), respectively.

On to `CCOCCCNCc1cc(Br)ccc1OCc1ccccc1`, for which the outcome in [1], in assay [2], in [3], in [4], in assay [7] and in assay [8] was inactive. Moreover, the molecule was classed as inactive in assay [10], in [11], in assay [12], in assay [14], in assay [15] and in assay [16]. In addition, the inhibition in assay [5] was 94% (active); in assay [6], 49% (active); in [9], 28% (active); in assay [13], 16.2% (active).

For `CCn1c(NCc2c[nH]c3ccccc23)nc2ccccc21`, the result in assay [1], in assay [2], in [3], in assay [4], in [6] and in assay [7] was inactive. The result in assay [8], in assay [9], in assay [10], in [11], in assay [12] and in [14] was inactive. Besides, the result in assay [15] and in [16] was inactive. For the same molecule, the inhibition was 89% (active) in assay [5] and 32.7% (active) in assay [13].

In the case of `Cc1oc(-c2ccc(Cl)cc2)nc1CN1CCC(C(=O)NCc2cccs2)CC1`, the result in assay [1], in assay [2], in assay [3], in [4], in assay [6] and in assay [7] was inactive. Besides, the outcome in assay [8], in assay [9], in assay [10], in [11], in [12] and in assay [14] was inactive. Moreover, the result in assay [15] and in assay [16] was inactive. Further, the inhibition was 79% (active) in assay [5] and 26.7% (active) in [13].

Turning to `c1ccc(-c2ccccc2OCCOCCN2CCCCC2)cc1`, the outcome in [1], in assay [2], in [3], in [4], in [7] and in [8] was inactive. The outcome in assay [9], in assay [10], in [11], in [12], in assay [14] and in [15] was inactive. For the same molecule, in [16], the result was inactive. The results for the inhibition in assay [5], in assay [6] and in assay [13] were 94% (active), 44% (active) and 33.7% (active), respectively.

Take `O=C(O)c1ccc(CSc2nc(-c3ccc(Cl)cc3)cc(C(F)(F)F)n2)cc1`: the result in assay [1], in assay [2], in assay [3], in assay [4], in assay [6] and in [7] was inactive. Besides, the result in [8], in assay [9], in [10], in assay [11], in [12] and in [14] was inactive. In addition, the outcome in assay [15] and in assay [16] was inactive. The inhibition in [5] is 77% (active); in [13], 19.2% (active).

With `CCC(=O)N1CCc2cc(S(=O)(=O)NCCN3CCCCC3CC)ccc21` (stereo unspecified), the outcome in [1], in assay [2], in [3], in assay [4], in [7] and in assay [8] was inactive. Further, the outcome in assay [9], in assay [10], in assay [11], in assay [12], in [14] and in assay [15] was inactive. The result in assay [16] was inactive. The inhibition is 94% (active) in assay [5], 59% (active) in assay [6] and 17.9% (active) in assay [13].

As to `Cc1ccc2cc(CN(CCN3CCOCC3)C(=O)NCc3ccccc3)c(=O)[nH]c2c1C`, the outcome in [1], in [2], in assay [3], in assay [4], in assay [7] and in assay [8] was inactive. Moreover, the call in [9], in assay [10], in assay [11], in [12], in assay [14] and in [15] was inactive. Further, the result in [16] was inactive. The values for the inhibition in assay [5], in assay [6] and in assay [13] were 80% (active), 42% (active) and 34% (active), respectively.

Regarding `CC(=O)Nc1ccc(S(=O)(=O)Nc2nc3ccc(C)cc3s2)cc1`, the result in [1], in assay [2], in [3], in [4], in assay [6] and in assay [7] was inactive. Besides, the outcome in assay [8], in assay [9], in [10], in assay [11], in assay [12] and in [13] was inactive. For the same molecule, the outcome in [14], in assay [15] and in [16] was inactive. For the same molecule, the inhibition in assay [5] was 65% (active).

(Values after PubChem BioAssay.)
